# Compounds with a hit are over-represented: about 11% of the library has one in this group of screens.
# ALDH1A1 inh: blocks purified human ALDH1A1 activity | Potency, µM (series often up to 75.3 µM), usual class: inhibitors | P00352 | Purified ALDH1A1, NADH fluorescence, propionaldehyde substrate | 220,000 tested, 7.3% active
# Target sequence (P00352 whole entry, looked up): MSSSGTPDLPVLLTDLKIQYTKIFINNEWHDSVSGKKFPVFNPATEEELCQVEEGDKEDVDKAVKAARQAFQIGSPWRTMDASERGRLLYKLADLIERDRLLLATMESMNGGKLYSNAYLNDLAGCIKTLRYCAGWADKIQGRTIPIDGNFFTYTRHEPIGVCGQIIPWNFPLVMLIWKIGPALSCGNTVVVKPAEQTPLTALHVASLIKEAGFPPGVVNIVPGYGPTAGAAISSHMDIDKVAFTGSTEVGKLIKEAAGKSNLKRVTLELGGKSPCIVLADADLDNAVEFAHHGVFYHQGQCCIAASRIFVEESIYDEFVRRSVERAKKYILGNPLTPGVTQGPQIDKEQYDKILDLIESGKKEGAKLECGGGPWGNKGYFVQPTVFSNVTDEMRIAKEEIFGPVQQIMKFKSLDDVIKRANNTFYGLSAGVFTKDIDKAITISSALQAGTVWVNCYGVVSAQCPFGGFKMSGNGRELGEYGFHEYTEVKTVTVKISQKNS
# IMPase Li inh: cell-permeable IMPase inhibitors with lithium potentiation; CHO-M1 cells, IP1 TR-FRET (IP-One), carbachol + lithium; Potency, µM (doses to about 59.4 µM), actives largely listed as inhibitors; 210,000 tested, 0.35% active; AID 1457; active = well fitted inhibition curve with a large enough effect; inconclusive = small, poorly fitted or top-dose-only effect; inactive = no such curve, though single readings can be large or run the other way;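 also: IP1 builds up when IMPase is blocked and the TR-FRET signal falls; nearly all actives have a fitted effect of over 50% in size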
#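 IP1 accumulation measured by competitive TR-FRET in lysed CHO-M1 cells after 30 min compound exposure at 37C, with a small lithium addition to potentiate weak responses. Hill-equation AC50 from ratio and donor-channel data.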
# PNC assembly inh: blocks assembly of the perinucleolar compartment | activity change (PNC), negative = inhibition, % at 10 µM | 140,000 tested, 3.1% active | PC3M PTB-GFP, PNC prevalence imaging, 16 h; stronger effect = lower value;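 active = readout at or below -70, meaning at least 70% loss of cells showing the perinucleolar compartment, a nuclear body marking cancer cells; inconclusive = readout between -30 and a set limit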
#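 PC3M cells stably expressing PTB-GFP, 750–1000 cells/well, treated 16 h at 37 °C with compound (23 nl of library stock), in duplicate. After paraformaldehyde fixation and Hoechst stain, imaged at 20x; PNC prevalence scored by image analysis.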
# IMPase inh: membrane-permeable compound that blocks inositol monophosphatase. CHO-M1 cells, IP1 accumulation, HTRF TR-FRET ratio. 120,000 tested, under 10 active. P97697. inhibition (IP1 accumulation), % at 46.1 µM. AID 901; active = well fitted curve in the direction sought with a large enough effect in the signal ratio, not every such curve was filed as active; inconclusive = small, poorly fitted or top-dose-only effect, or a change in a side signal; inactive = no such curve, though single readings can be large or run the other way; the % refers to the signal ratio;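 also: cells stimulated with carbachol in lithium chloride buffer; higher means more IMPase inhibition seen as more IP1 and lower FRET ratio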
#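 CHO-M1, 2000 cells/well, cultured 16–30 h; cpd up to 46 uM; carbachol (50 uM solution, stimulation buffer w/ 50 mM LiCl, pH 7.4), 30 min 37C; IP-One TR-FRET, 10 min RT; Ex 320/Em 665, 620; Hill-fit AC50.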
# HPGD block: inhibitors of human 15-hydroxyprostaglandin dehydrogenase (HPGD). Potency, µM, most hits filed as inhibitors. 150,000 tested, 4.3% active. P15428. purified HPGD, NADH fluorescence kinetic, PGE2 substrate
#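 NADH formation kinetics: reaction with 30 uM PGE2 and 1 mM NAD+ (final), 20 nM enzyme, Tris-HCl pH 8 with Tween 20, after 15 min compound preincubation at room temperature. Fluorescence change, last versus first of five reads.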
# Numbers stand for hits; 0 = inactive; ? = inconclusive; - = not tested or not shown; [ ] = another dose, or the depositor's remark. Unless noted, calls follow the shape of the dose curve; as a rule, active = well fitted inhibition curve with a large enough effect (not every such curve was filed as active); inconclusive = small, poorly fitted or top-dose-only effect, or another doubt; inactive = no such curve, though single readings can be large or run the other way.
SMILES,ALDH1A1 inh,IMPase Li inh,PNC assembly inh,IMPase inh,HPGD block
COCC(=O)N1CCC2(CC1)CN(c1ccc(-c3ccccc3)cc1)C2,?,0,-,-,?
O=C(NCc1cccs1)c1cnc(Cl)c(Cl)c1,?,0,-,-,-
O=C(CNC(=S)N(Cc1ccccc1)Cc1cccnc1)NC1CCCCC1,13µM,0,0,-,0
COC(=O)c1c(NC(=O)Cc2cccs2)sc(C(=O)N2CCCCC2)c1C,4.5µM,0,0,0,16µM
O=C(NCCc1ccc(Cl)cc1)C1CCN(C(=O)c2sccc2-n2cccc2)CC1,0.5µM,0,0,0,0
Cc1occc1C(=O)N1CCN(C(c2ccccc2)c2ccccc2)CC1,?,0,0,0,0
CC(C)CN(CC(C)C)c1nnc(NC(=O)Cn2c(=O)oc3ccccc32)s1,1.4µM,0,0,0,0
O=C1NC(=S)S/C1=C\c1coc2ccccc2c1=O,8.9µM,0,-,-,-
CCOc1ccc(NC(=NCc2ccc3c(c2)OCO3)SC2CC(=O)N(c3ccc(OCC)cc3)C2=O)cc1 (configuration not stated),0,0,0,?,0
CC(=O)NNc1cccc(Cl)n1,?,0,0,0,0
Nc1nc(Cl)nc2c1ncn2[C@@H]1O[C@@H](CO)[C@@H](O)[C@H]1O,-,-,-,0,-
O=C(Nc1ccccc1)C1Cc2ccccc2CN1C(=O)c1ccco1 (configuration not stated),0,0,0,0,0
COc1cc(-c2cc(=O)c3c(O)c(OC)c(OC)c(O)c3o2)ccc1O,28µM,0,-,-,-
Cc1cc(C)nc(SCc2ccc(C(=O)NN=C3C4CC5CC(C4)CC3C5)cc2)n1,3.5µM,0,0,-,0
COc1ccc(-c2nnn(CC(=O)Nc3sc4c(c3C#N)CCCC4)n2)cc1,10µM,0,?,0,0
CCOC(=O)CSc1cn2c(n1)CCC2,0,0,-100,0,?
Cc1nnc(SCC(=O)NC2CCCCC2)n(N)c1=O,0,0,?,0,0
Cc1ccc2[nH]c3c(c2c1)CN(C(=O)CN1CCN(c2ccccn2)CC1)CC3,10µM,0,0,0,0
CC(C)c1ccc(NC(=O)c2cc(S(=O)(=O)NCC3COc4ccccc4O3)ccc2F)cc1 (configuration not stated),?,0,-113,-,0
Cc1cc([N+](=O)[O-])cc2c1NCC1CC=CC21 (configuration not stated),?,0,?,-,0
CCN(CC)c1ccc(C=C2C(=O)OC3(CCCCC3)OC2=O)cc1,0.18µM,0,-,-,-
O=C(O)c1ccc(CSc2nnc(COc3ccc(Cl)cc3Cl)o2)cc1,?,0,0,0,5µM
CC(=O)[C@H]1CC[C@@H]2[C@]1(C)CC=C1[C@@]23C=C[C@]2(C[C@H](O)CC[C@@]12C)[C@H](C(=O)O)[C@@H]3C(=O)O,0[13.5 µM],0,-,-,0
C=CCn1c(SCc2nc3ccccc3[nH]2)nnc1-c1ccccn1,6.3µM,0,0,0,0
Cc1cc(NC(=O)CCC(=O)N(CC(=O)NCC2CCCO2)c2ccc3c(c2)OCCO3)no1 (configuration not stated),0,0,0,-,0
SMILES,ALDH1A1 inh,IMPase Li inh,PNC assembly inh,IMPase inh,HPGD block
O=[N+]([O-])c1cccc(C(=S)N2CCN(c3ccccc3F)CC2)c1,22µM,0,-,-,-
O=C(CCc1nc2ccccc2s1)OCC(=O)c1ccc[nH]1,0,0,-,-,-
CCCCCC(=O)NC(=S)Nc1ccc2oc(=O)ccc2c1,7.1µM,0,-,-,-
N#CC1=C(N)NC(SCC(=O)O)=C(C#N)C12CCCC2,5.6µM,0,0,0,13µM
O=C(NC1CCN(C(=O)C2CCCCC2)CC1)c1ccccc1,0,-,-,-,-
Cc1ccc(NC(=O)CNc2cccc(C)c2C)c(C)c1,8.91µM,0,0,0,31.6µM
COc1ccc(NC(=O)C(C)N2C(=O)c3ccccc3C2=O)cc1S(=O)(=O)N1CCOCC1 (configuration not stated),0,0,-,-,-
CN(C)c1cc2c(c(N(C)C)c1)C(=O)c1ccccc1C2=O,0.708µM,0,0,?,0
Cc1cc2oc(=O)cc(CN3CCN(Cc4ccccc4)CC3)c2cc1Cl,?,0,?,0,?
O=C(CCSc1ccc(Cl)cc1)c1cccs1,0.355µM,0,?,0,20µM
NC(C(=O)O)c1cc(O)cc(O)c1 (configuration not stated),?,0,-,-,-
O=C(Nc1cccc(F)c1)N1CCC2(CC1)CCN(C(=O)c1ccco1)CC2,0,0,-,-,0
COc1cccc(-n2nnnc2SCC(=O)NCCc2ccccc2)c1,?,0,0,0,0
O=C(/C=C/c1cccs1)Nc1ccncc1,0,0,0,-,0
CC(C)=C1C2C=CC1C1C(=O)N(c3ccc4c(c3)OCO4)C(=O)C21 (configuration not stated),3.55µM,0,0,0,0
COC(=O)C1C2C=CC3(CN(Cc4cccs4)C(=O)C13)O2 (configuration not stated),0,0,0,0,0
COc1ccc(C(=O)/C=C/c2cn(CC(O)CN3CCOCC3)c3ccccc23)cc1 (configuration not stated),?,0,0,0,0
COc1ccc(-c2[nH]ncc2CN2CCC(N3CCSCC3)CC2)cc1F,0,0,-,-,-
O=C(/C=C/c1ccc(Cl)cc1Cl)N(Cc1ccccc1)C1CCS(=O)(=O)C1 (configuration not stated),2.2µM,0,0,-,0
CCOC(=O)c1sc(N)c(C(=O)OC)c1C,0,0,-,-,-
CCn1c(SCC(=O)Nc2ccc3c(c2)OCCO3)nnc1-c1ccco1,?,0,0,0,0
Cc1nc(CCNC(=O)Cc2ccc(Cl)cc2)cs1,0,0,-89.9,0,0
Cc1onc(-c2c(F)cccc2Cl)c1C(=O)OCn1nnc2ccccc2c1=O,0,0,0,0,13µM
COc1ccc(OC)c(NC(=O)CN2C(=O)C3(OCCCO3)c3ccccc32)c1,?,0,0,0,0
COc1ccc(-c2nc3cnc(OC)nc3n(C[C@H]3CCCO3)c2=O)cc1,?,0,-,-,-
SMILES,ALDH1A1 inh,IMPase Li inh,PNC assembly inh,IMPase inh,HPGD block
O=C(NCCc1ccc(Cl)cc1)c1nnc(Cc2ccc(F)cc2)o1,-,-,-,0,-
COc1ccc(C(CC(=O)Nc2ccccc2OC)n2cccc2)cc1 (configuration not stated),0,0,0,-,25.1µM
CC(C)C(c1nnnn1Cc1ccc2c(c1)OCO2)N1CCN(c2ccccc2)CC1 (configuration not stated),0,0,0,0,0
CNC(=O)[C@H]1O[C@@H](n2cnc3c(NCc4cccc(I)c4)nc(Cl)nc32)[C@H](O)[C@@H]1O,0,0,-,-,-
Cc1cccc(OCC(=O)Nc2cc(C)on2)c1,0,0,0,?,0
C(=N\Nc1nc(N2CCCCC2)nc(N2CCCCC2)n1)/c1c[nH]c2ccccc12,0,0,-,-,-
COc1ccc(NC(=O)CN(C)C2CCCCC2)cc1Cl,0,-,-,-,-
